In PubChem BioAssay AID492998 (Southern Research Specialized Biocontainment Screening …, 2010):
Hit rate of the full screen: of about 2,300 compounds, about 550 (24%) were called active. Not all results are given here. Measured potencies and affinities stand elsewhere. Values without a mark were called inactive. How the calls were made is not given here.

Test: Vero E6 cell cytotoxicity, dose response, cytotoxicity control for non-replicating M. tuberculosis project, secondary assay (AID 492998);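 further: 100% = vehicle-treated cells and 0% = background wells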
Conditions: series mostly up to 20 µM; viability: at the top concentration
With `O=C(OCCCCN1C(=O)c2ccccc2C1=O)c1ccc(Br)o1` the “viability” value was 112%.
In the case of `O=C(COc1ccc2ccccc2c1)Nc1nccs1`, the “viability” value was 96.3%.
For `O=C(CCS(=O)(=O)c1ccccc1)Nc1nnc(-c2ccco2)o1`, the “viability” value was 84.5%.
For `CC(C)Cc1nnc(NC(=O)CCS(=O)(=O)c2ccc(Cl)cc2)s1`, the “viability” value was 76.8%.
For `COc1ccc(C2(O)CCN(CC(=O)Nc3nc(-c4ccccc4)cs3)CC2)cc1`, the “viability” value was 86.3%.
With `Cc1cccc(NC(=O)COC(=O)CCc2c[nH]c3ccccc23)c1C` the “viability” value was 110%.
For `O=C(COC(=O)COc1ccc(Nc2ccccc2)cc1)NCc1ccco1`, the “viability” value was 101%.
With `CCOc1ccc(C(=O)Nc2nc3ccccc3[nH]2)cc1OCC` the “viability” value was 77.5%.
With `Cc1cc2n(n1)SC(Nc1ccccc1)N2` (stereo not drawn) the “viability” value was 86.7%.
In the case of `c1ccc2[nH]c(NC3=NCCC3)nc2c1`, the “viability” value was 94.7%.
In the case of `O=C(Nc1nc2ccccc2[nH]1)c1ccc(F)cc1`, the “viability” value was 87.5%.
For `Nc1ccc(C(=O)N/N=C\C=C\c2ccc([N+](=O)[O-])cc2)cc1`, the “viability” value was 93.4%.
In the case of `CCCOC(=O)c1cc(-c2ccc(C=O)o2)ccc1Cl`, the “viability” value was 96.6%.
In the case of `CCCCCCCCCCn1cc(C(C)=O)c(=O)[nH]c1=O`, the “viability” value was 102%.
For `CCC(CC)COC(=O)C(C#N)c1nc2ccccc2nc1N1CCN(CC)CC1` (stereo not drawn), the “viability” value was 79.7%.
With `CC(CCc1ccccc1)NC(=O)COC(=O)c1cccs1` (stereo not drawn) the “viability” value was 99.3%.
In the case of `COc1ccc(N2C(=O)NC(=O)/C(=C/c3ccc([N+](=O)[O-])s3)C2=O)cc1`, the “viability” value was 84.4%.
In the case of `O=C(NCCC1=CCCCC1)c1ccc(Br)o1`, the “viability” value was 87.7%.
With `Cc1n[nH]c(=S)n1/N=C/c1ccc(OCc2ccc(Cl)cc2Cl)cc1` the “viability” value was 95%.
In the case of `Cc1cc(-c2c(C)[nH]n(-c3ccccc3)c2=O)n[nH]1`, the “viability” value was 79.9%.
For `O=C1CC(N2CCC(C(=O)N3CCCCC3)CC2)C(=O)N1` (stereo not drawn), the “viability” value was 106%.
For `CCOC(=O)C1=C(c2ccccc2)NC(N)=NC1c1ccc(OCc2ccc(Cl)cc2)c(OC)c1` (stereo not drawn), the “viability” value was 83.5%.
With `CCC(=O)c1ccc(OCc2ccc(C(=O)OC)cc2)cc1` the “viability” value was 93.7%.
With `CCOC(=O)C(=O)NC12CC3CC(CC(C3)C1)C2` the “viability” value was 102%.
In the case of `COC(=O)c1cc(-c2ccc(OC)cc2)on1`, the “viability” value was 96.7%.
In the case of `O=C1OC(/C=C/c2ccccc2)=NC/1=C\c1cccnc1`, the “viability” value was 101%.
With `CCC1CCC(c2nnc(-c3ccc([N+](=O)[O-])cc3)o2)CC1` (stereo not drawn) the “viability” value was 106%.
With `O=c1c2c([N+](=O)[O-])cc([N+](=O)[O-])cc2nc2ccccn12` the “viability” value was 90%.
For `O=C(OCc1cccc([N+](=O)[O-])c1)c1ccc2ccccc2n1`, the “viability” value was 94.8%.
In the case of `CCCNC(=O)COC(=O)c1cc2c(=O)n3ccccc3nc2s1`, the “viability” value was 103%.
With `CN1/C(=C\C=N\NC(=O)c2cccnc2)C(C)(C)c2ccccc21` the “viability” value was 97.1%.
In the case of `O=C(OCC(=O)N1CCc2ccccc2C1)c1cccc([N+](=O)[O-])c1`, the “viability” value was 99.2%.
In the case of `COc1cc(/C=N/NC(=O)c2ccncc2)ccc1OC(=O)c1cccc(F)c1`, the “viability” value was 97.5%.
In the case of `COc1ccc(NC(=O)COc2ccccc2)cc1Cl`, the “viability” value was 89.8%.
In the case of `Clc1cccc(CNCCNCc2cccc(Cl)c2)c1`, the “viability” value was 84.5%.
In the case of `Clc1ccc(Cl)c(OCCCCNCc2ccccc2)c1`, the “viability” value was 86.6%.
For `CCOC(=O)Nc1cccc(OCC(=O)Nc2ccccc2OC)c1`, the “viability” value was 92.2%.
For `Cc1ccc(NC(=O)CCSc2nnc(Cc3ccccc3)o2)cc1`, the “viability” value was 97.4%.
In the case of `O=S(=O)(c1ccc(OCC2CO2)cc1)c1ccc(OCC2CO2)cc1` (stereo not drawn), the “viability” value was 88.2%.
For `COc1ccc(CCOC(=O)c2ccc(N)c([N+](=O)[O-])c2)cc1`, the “viability” value was 89.5%.
With `CCCCN1C(=O)C2(NNc3ccccc3O2)c2ccccc21` (stereo not drawn) the “viability” value was 93.7%.
With `Cc1ccc(NC(=O)COC(=O)CCc2c[nH]c3ccccc23)cc1[N+](=O)[O-]` the “viability” value was 106%.
With `Cc1cc(NC(=O)c2cc([N+](=O)[O-])cc([N+](=O)[O-])c2)no1` the “viability” value was 99.3%.
With `CC(NC(=O)COc1ccc(-c2ccccc2)cc1)C1CCCO1` (stereo not drawn) the “viability” value was 102%.
With `COc1ccc(C(=O)NNC2=C(C(=O)C(F)(F)F)CCC2)cc1` the “viability” value was 79.2%.
In the case of `CCCCNC(=O)COC(=O)c1cc(F)c(F)cc1Cl`, the “viability” value was 105%.
In the case of `COc1cc(CNC2CCCC2)cc(Cl)c1OCc1ccc(F)cc1`, the “viability” value was 72.3%.
In the case of `Clc1ccc(OCCCNCc2ccccc2)c2ccccc12`, the “viability” value was 75.4%.
For `O=C(Cc1c(F)cccc1Cl)Nc1ncc([N+](=O)[O-])s1`, the “viability” value was 89.8%.
For `Cc1nc(C)c(/C(O)=C/c2nc3ccccc3oc2=O)s1`, the “viability” value was 85.2%.
With `Cc1cccc2c(CC(=O)O)noc12` the “viability” value was 94.5%.
With `CC(C)(C)c1cc(CN2CCC(O)CC2)cc(C(C)(C)C)c1O` the “viability” value was 114%.
With `Cc1ccc(-n2sc3ccccc3c2=O)cc1` the “viability” value was 88.5%.
For `Cc1ccnc(-n2sc3ccccc3c2=O)n1`, the “viability” value was 82.7%.
For `Cn1c(=O)c(Oc2ccc(F)cc2)c(O)c2ccccc21`, the “viability” value was 95%.
In the case of `CSC1=N/C(=C\c2ccc3c(c2)OCO3)C(=O)S1`, the “viability” value was 105%.
With `O=C(COC(=O)c1ccc(Br)o1)NCCCc1ccccc1` the “viability” value was 98.4%.
In the case of `O=C(NC1CCCC1)c1cc(-c2cccs2)on1`, the “viability” value was 101%.
For `Cc1ccccc1C(=O)Nc1nnc(-c2ccco2)o1`, the “viability” value was 75.4%.
For `Cc1ccc(NC(=O)CCSc2nnc(-c3ccco3)o2)cc1`, the “viability” value was 103%.
With `O=C(Nc1nnc(C2=COCCO2)o1)c1ccc(Cc2ccccc2)cc1` the “viability” value was 98.7%.
In the case of `Cc1ccsc1C(=O)OCC(=O)Nc1nnc(-c2ccccc2)o1`, the “viability” value was 110%.
For `O=C(Nc1ccc(Cl)cc1)C1CCCC1`, the “viability” value was 98.3%.
For `O=C(O)c1ccc(-n2nc(C(F)(F)F)c3c2CCCC3)cc1`, the “viability” value was 98.3%.
With `Brc1c(-c2ccc3c(c2)OCO3)nc2ncccn12` the “viability” value was 97.5%.
For `COc1ccc(CC(=O)OCC(=O)Nc2ccc(Br)cc2)cc1`, the “viability” value was 96.7%.
For `CN1CCN(/N=C/c2ccc(-c3ccc([N+](=O)[O-])cc3Cl)o2)CC1`, the “viability” value was 90.6%.
With `O=C(Nc1ccc2c(c1)CCC2)c1ccc(Br)o1` the “viability” value was 93.6%.
With `COC(=O)COc1cccc(NC(=O)c2cccc(C)c2)c1` the “viability” value was 99.5%.
With `CCCCN(C)C(=O)c1cc2cc3ccc(OC)cc3nc2s1` the “viability” value was 86.7%.
In the case of `O=C(Nc1cccc([N+](=O)[O-])c1)C1COc2ccccc2O1` (stereo not drawn), the “viability” value was 93.8%.
For `O=C(N/N=C/c1ccc(OC(=O)c2ccco2)cc1)c1ccccn1`, the “viability” value was 101%.
For `Cc1ccc(OC(=O)CCS(=O)(=O)c2ccc(C)cc2)cc1`, the “viability” value was 101%.
For `CC1=NN(C(=O)c2ccc(Br)cc2)C(O)(c2ccccc2)C1` (stereo not drawn), the “viability” value was 81.5%.
In the case of `CC1(c2nnc(-c3ccc(F)cc3)o2)CC(c2cccc(Cl)c2)=NO1` (stereo not drawn), the “viability” value was 97.2%.
With `COc1cccc(COC(=O)CCNC(=O)c2ccc(Br)cc2)c1OC` the “viability” value was 98.2%.
In the case of `CCOc1cc(-c2sc(Nc3cc(C)ccc3OC)n[n+]2-c2ccccc2)ccc1OC`, the “viability” value was 99.9%.
With `CN1CCN(c2cc3c(cc2F)c(=O)c(C(=O)O)cn3CCF)CC1` the “viability” value was 99.5%.
For `Cc1ccccc1C(=O)NN1CC(C(=O)OCc2ccc(Cl)c(Cl)c2)CC1=O` (stereo not drawn), the “viability” value was 104%.
With `COc1ccc(NC(=O)C(=O)NNC(=O)C(C)Oc2ccc(Cl)cc2Cl)cc1` (stereo not drawn) the “viability” value was 92.2%.
For `COc1ccc(OCCOC(=O)c2cccs2)cc1`, the “viability” value was 99.2%.
For `CCCOC(=O)c1ccc(OC(=O)c2ccco2)cc1`, the “viability” value was 94.4%.
In the case of `O=C(COc1ccc([N+](=O)[O-])cc1)NNC(=O)c1cccs1`, the “viability” value was 112%.
With `C/C(=N\NC(=O)c1ccco1)c1cc(Cl)sc1Cl` the “viability” value was 92.5%.
With `CCc1ccc(OCCCC(=O)NCc2ccco2)cc1` the “viability” value was 110%.
In the case of `COc1ccc(OCCC(=O)OCC(=O)Nc2ccc(Br)cc2)cc1`, the “viability” value was 104%.
With `CC(C(=O)OCC(=O)c1ccccc1)N1C(=O)C2C3CCC(C3)C2C1=O` (stereo not drawn) the “viability” value was 98.4%.
With `COc1cccc(C(=O)OCC(=O)c2ccc(Br)s2)c1OC` the “viability” value was 108%.
In the case of `COc1ccccc1C1=Nn2c(nnc2C2CCCCC2)SC1`, the “viability” value was 97.1%.
In the case of `c1nc2n(n1)C1=C(CCCC1)C1(CCCCC1)N2`, the “viability” value was 104%.
In the case of `O=C(Nc1ccc(Cl)cc1Cl)c1cccc(N2C(=O)C=CC2=O)c1`, the “viability” value was 105%.
With `O=c1c2cc(Cl)ccc2oc2nc3n(c(=O)c12)CCCS3` the “viability” value was 94.8%.
In the case of `CCCc1nnc(NC(=O)c2cc3ccccc3oc2=O)s1`, the “viability” value was 102%.
In the case of `COCc1[nH]nc2c1C(c1sccc1C)C(C#N)=C(N)O2` (stereo not drawn), the “viability” value was 90.7%.
In the case of `CCc1ccc(OCC(=O)c2c(O)c3ccccc3oc2=O)cc1`, the “viability” value was 110%.
With `O=C(CCC1CCCCC1)NCc1cccs1` the “viability” value was 107%.
For `COc1ccc(/C=C/c2nc3ccccc3c(=O)o2)cc1`, the “viability” value was 93.3%.
For `Oc1cc(NCc2cccnc2)ccc1-c1nc2ccccc2o1`, the “viability” value was 70.9%.
With `COc1cc(/C=N/Nc2cccc3cccnc23)cc(OC)c1O` the “viability” value was 88.8%.
For `C/C(O)=C\c1nc2ccccc2oc1=O`, the “viability” value was 83.7%.
For `CC(=O)c1ccc(-c2nnc(CCC(=O)N(C)Cc3cccc4cnccc34)o2)s1`, the “viability” value was 103%.
With `c1coc(CNc2nc(N3CCCCC3)nc3ccccc23)c1` the “viability” value was 82.4%.
With `O=[N+]([O-])c1ccc(CSc2nnc(-c3cccnc3)o2)cc1` the “viability” value was 96.4%.
With `CC1CCN(C(=O)COC(=O)CCc2c[nH]c3ccccc23)CC1` the “viability” value was 87.8%.
For `Cc1ccc(N=N/C(=C\O)C(=O)c2ccncc2)cc1`, the “viability” value was 101%.
For `CCOC(=O)Nc1cccc(OCC(=O)Nc2ccc(OC)cc2OC)c1`, the “viability” value was 92.2%.
In the case of `O=C(Nc1ncc([N+](=O)[O-])s1)c1ccc2c(c1)OCO2`, the “viability” value was 72.5%.
With `Cc1ccc(NC(=O)COC(=O)C2=COCCO2)c([N+](=O)[O-])c1` the “viability” value was 97.8%.
In the case of `O=C(Nc1nccs1)c1ccc2ccccc2c1`, the “viability” value was 90.7%.
In the case of `O=C(COC(=O)c1cc(Br)ccc1O)Nc1ccc2c(c1)OCO2`, the “viability” value was 105%.
With `COc1ccc2nc(/N=C(\N)NC(=O)C(C)(C)C)nc(C)c2c1` the “viability” value was 84.7%.
For `COc1ccc(Nc2ccccc2N)cc1`, the “viability” value was 70.4%.
For `Cc1cccc(NC(=O)c2cc3ccccc3oc2=O)c1`, the “viability” value was 75.2%.
In the case of `CCc1ccc(N2C(=O)NC(=O)/C(=C\C=C\c3ccco3)C2=O)cc1`, the “viability” value was 95%.
With `O=C(COc1ccc2ccccc2c1)NNC(=O)c1cccs1` the “viability” value was 106%.
In the case of `CCc1c(C)c2ccc(OCC(=O)OC)cc2oc1=O`, the “viability” value was 99.3%.
In the case of `O=C(O/N=C/c1ccc2c(c1)OCO2)c1ccc([N+](=O)[O-])cc1`, the “viability” value was 95%.
With `CCC(=O)Nc1ccc(C(=O)NNC(=O)c2cc([N+](=O)[O-])cc([N+](=O)[O-])c2)cc1` the “viability” value was 91.2%.
